# Source: PubChem BioAssay (EPA / NIEHS)
# Where “and” joins values, the source holds several entries; their conditions need not be identical. Equal entries are not always repeated. More than one record can exist for a structure, and the calls need not agree. Calls of active or inactive are those of the source. Rule for the calls: active = hit-call score of the fitted dose curve at least 0.9, where 1 is the maximum; inactive = score below 0.9.
# Tests used:
# [1] = read-out: Collagen IV, COL4A1 (gene 1282); assay: BSK_MyoF_CollagenIV: BioMAP Diversity Plus: MyoF Assay for Collagen IV Biomarker Activity (AID 2284247); details: primary human lung fibroblasts
# Summary of the method: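 Human lung fibroblast system, 24 h chemical exposure. Endpoint: Collagen IV by ELISA, upward fit vs DMSO.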
# [2] = read-out: Plasminogen activator inhibitor-1 (PAI1), SERPINE1 (gene 5054); assay: BSK_MyoF_PAI1: BioMAP Diversity Plus: MyoF Assay for Plasminogen activator inhibitor-1 (PAI1) Biomarker Activity (AID 2284256); details: primary human lung fibroblasts;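 for outcome: PAI-1 protein level measured by ELISA in fibroblast cultures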
# Summary of the method: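 Primary human lung fibroblasts are dosed and incubated 24 h. PAI-1 is then measured by ELISA, while parallel cultures undergo SRB staining for overt cytotoxicity. Increases over DMSO define activity.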
# [3] = read-out: Interleukin-8 (IL8), CXCL8 (gene 3576); assay: BSK_MyoF_IL8: BioMAP Diversity Plus: MyoF Assay for Interleukin-8 (IL8) Biomarker Activity (AID 2284261); details: primary human lung fibroblasts
# Summary of the method: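 IL-8 levels were measured by ELISA in human lung fibroblasts harvested 24 h after compound addition. Responses were analysed as gain of signal over the DMSO baseline.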
# [4] = read-out: Decorin, DCN (gene 1634); assay: BSK_MyoF_Decorin: BioMAP Diversity Plus: MyoF Assay for Decorin Biomarker Activity (AID 2284265); details: primary human lung fibroblasts
# Summary of the method: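 Compound is added to lung fibroblast cultures; cells incubate 24 h; decorin is then measured by ELISA; the response is analysed upward against DMSO controls.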
# [5] = read-out: Monokine induced gamma interferon (MIG), CXCL9 (gene 4283); assay: BSK_KF3CT_MIG: BioMAP Diversity Plus: KF3CT Assay for Monokine induced gamma interferon (MIG) Biomarker Activity (AID 2284248); details: primary human keratinocytes with fibroblasts
# Summary of the method: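 KF3CT system: keratinocyte/fibroblast co-culture, 24 h post-dose, MIG by ELISA; activity vs DMSO, positive fitting direction.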
# [6] = read-out: Vascular cell adhesion molecule 1 (VCAM1), VCAM1 (gene 7412); assay: BSK_BF4T_VCAM1: BioMAP Diversity Plus: BF4T Assay for Vascular cell adhesion molecule 1 (VCAM1) Biomarker Activity (AID 2284249); details: primary human bronchial epithelial cells with fibroblasts
# Summary of the method: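 Cell-surface VCAM-1 quantified by ELISA after 24 h chemical exposure of human bronchial epithelial/dermal fibroblast co-cultures, with SRB staining in parallel wells for cytotoxicity; DMSO baseline, positive-direction fitting.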
# [7] = read-out: Collagen I, COL1A1 (gene 1277); assay: BSK_hDFCGF_CollagenI: BioMAP Diversity Plus: hDFCGF Assay for Collagen I Biomarker Activity (AID 2284250); details: primary human foreskin fibroblasts
# Summary of the method: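 Collagen I ELISA, primary human foreskin fibroblasts, 24 h chemical exposure, DMSO = negative control/baseline, positive fitting direction.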
# [8] = read-out: Interferon-inducible T-cell alpha chemoattractant (ITAC), CXCL11 (gene 6373); assay: BSK_hDFCGF_ITAC: BioMAP Diversity Plus: hDFCGF Assay for Interferon-inducible T-cell alpha chemoattractant (ITAC) Biomarker Activity (AID 2284251); details: primary human foreskin fibroblasts
# Summary of the method: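 Chemical dosing of primary human foreskin fibroblast cultures preceded ELISA measurement of I-TAC at 24 h. Response was analysed in the positive direction using DMSO as baseline, while parallel SRB staining measured cytotoxicity.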
# [9] = read-out: Plasminogen activator inhibitor-1 (PAI1), SERPINE1 (gene 5054); assay: BSK_KF3CT_PAI1: BioMAP Diversity Plus: KF3CT Assay for Plasminogen activator inhibitor-1 (PAI1) Biomarker Activity (AID 2284252); details: primary human keratinocytes with fibroblasts
# Summary of the method: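 Cells (human keratinocytes co-cultured with foreskin fibroblasts) are exposed to test chemical for 24 h. PAI-1 is then measured by ELISA and analysed for signal gain against DMSO.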
# [10] = read-out: Monocyte Chemoattractant Protein-1 (MCP1), CCL2 (gene 6347); assay: BSK_IMphg_MCP1: BioMAP Diversity Plus: IMphg Assay for Monocyte Chemoattractant Protein-1 (MCP1) Biomarker Activity (AID 2284253); details: primary human endothelial cells with macrophages
# Summary of the method: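 ELISA readout of MCP-1 at 24 hours in IMphg co-cultures of venular endothelial cells and macrophages, normalised to DMSO; parallel cultures stained with sulforhodamine B for overt cytotoxicity.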
# [11] = read-out: Interleukin-8 (IL8), CXCL8 (gene 3576); assay: BSK_KF3CT_IL8: BioMAP Diversity Plus: KF3CT Assay for Interleukin-8 (IL8) Biomarker Activity (AID 2284254); details: primary human keratinocytes with fibroblasts
# Summary of the method: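 Chemicals were added to co-cultured human keratinocytes and foreskin fibroblasts, incubated 24 h, then IL-8 was quantified by ELISA. Cytotoxicity was tracked by sulforhodamine B total-protein staining in parallel cultures.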
# [12] = read-out: Macrophage Inflammatory Protein-1 Alpha (MIP1a), CCL3 (gene 6348); assay: BSK_IMphg_MIP1a: BioMAP Diversity Plus: IMphg Assay for Macrophage Inflammatory Protein-1 Alpha (MIP1a) Biomarker Activity (AID 2284255); details: primary human endothelial cells with macrophages
# Summary of the method: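 MIP-1a protein levels were quantified by ELISA after 24 h treatment of human endothelial cell–macrophage co-cultures, compared with DMSO. Parallel cultures were fixed with TCA and stained with 0.1% SRB to gauge overt cytotoxicity.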
# [13] = read-out: CD69, CD69 (gene 969); assay: BSK_IMphg_CD69: BioMAP Diversity Plus: IMphg Assay for CD69 Biomarker Activity (AID 2284257); details: primary human endothelial cells with macrophages
# Summary of the method: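 Readout is ELISA for CD69 in primary human venular endothelial cell/macrophage co-culture, taken at 24 h post-dosing. SRB staining of parallel cultures gauged overt cytotoxicity; signal increase versus DMSO defined activity.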
# [14] = read-out: Eotaxin 3, CCL26 (gene 10344); assay: BSK_BF4T_Eotaxin3: BioMAP Diversity Plus: BF4T Assay for Eotaxin 3 Biomarker Activity (AID 2284258); details: primary human bronchial epithelial cells with fibroblasts
# Summary of the method: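 ELISA measurement of Eotaxin-3 after 24 h chemical exposure in a bronchial epithelial/dermal fibroblast co-culture, with DMSO as baseline. Parallel SRB staining (0.1% SRB after 10% TCA fixation, 560 nm) flagged overt cytotoxicity.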
# [15] = read-out: Monocyte Chemoattractant Protein-1 (MCP1), CCL2 (gene 6347); assay: BSK_BF4T_MCP1: BioMAP Diversity Plus: BF4T Assay for Monocyte Chemoattractant Protein-1 (MCP1) Biomarker Activity (AID 2284259); details: primary human bronchial epithelial cells with fibroblasts
# Summary of the method: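 MCP-1 ELISA readout taken 24 h after dosing in the BF4T system (bronchial epithelial cells plus dermal fibroblasts). Parallel SRB total-protein staining flagged cytotoxicity; DMSO served as baseline, positive fitting direction.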
# [16] = read-out: Intercellular Adhesion Molecule 1 (ICAM1), ICAM1 (gene 3383); assay: BSK_BF4T_ICAM1: BioMAP Diversity Plus: BF4T Assay for Intercellular Adhesion Molecule 1 (ICAM1) Biomarker Activity (AID 2284260); details: primary human bronchial epithelial cells with fibroblasts
# Summary of the method: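 ICAM-1 levels measured by ELISA after 24 h chemical treatment of bronchial epithelial cell/dermal fibroblast co-cultures, read against DMSO baseline. Overt cytotoxicity checked in parallel cultures by sulforhodamine B staining.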
# [17] = read-out: CD90, THY1 (gene 7070); assay: BSK_BF4T_CD90: BioMAP Diversity Plus: BF4T Assay for CD90 Biomarker Activity (AID 2284262); details: primary human bronchial epithelial cells with fibroblasts
# Summary of the method: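 CD90 levels by ELISA after 24 h treatment of human bronchial epithelial cell/dermal fibroblast cultures, analysed versus DMSO. Overt cytotoxicity checked in parallel cultures by sulforhodamine B staining.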
# [18] = read-out: Interleukin-8 (IL8), CXCL8 (gene 3576); assay: BSK_BF4T_IL8: BioMAP Diversity Plus: BF4T Assay for Interleukin-8 (IL8) Biomarker Activity (AID 2284263); details: primary human bronchial epithelial cells with fibroblasts
# Summary of the method: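 Human bronchial epithelial cells with dermal fibroblasts co-culture; IL-8 measured by ELISA 24 hours after dosing, fitted vs DMSO. Cytotoxicity tracked in parallel cultures by SRB total-protein staining.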
# [19] = read-out: Interleukin-1 alpha (IL1a), IL1A (gene 3552); assay: BSK_BF4T_IL1a: BioMAP Diversity Plus: BF4T Assay for Interleukin-1 alpha (IL1a) Biomarker Activity (AID 2284264); details: primary human bronchial epithelial cells with fibroblasts
# Summary of the method: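 ELISA read-out of IL-1α from bronchial epithelial cell/dermal fibroblast co-cultures 24 h after compound addition. Increases scored against DMSO negative control. Cytotoxicity monitored by sulforhodamine B staining of parallel cultures.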
# [20] = read-out: KRT18 (gene 3875); assay: BSK_BF4T_Keratin818: BioMAP Diversity Plus: BF4T Assay for Keratin 818 Biomarker Activity (AID 2284266); details: primary human bronchial epithelial cells with fibroblasts
# Summary of the method: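 Keratin 8/18 levels quantified by ELISA after 24 h chemical treatment of bronchial epithelial cell/dermal fibroblast co-cultures, fitted in positive direction relative to DMSO. Parallel SRB staining tracks overt cytotoxicity.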
smiles,measurement,setting,value
CCNc1nc(NC(C)(C)C)nc(OC)n1,outcome,[1],inactive
same,outcome,[2],inactive
same,outcome,[3],inactive
same,outcome,[4],inactive
C=CC(=O)OCC(C)OCC(C)OCC(C)OC(=O)C=C (stereo unspecified),AC50,[1],23.5 µM (active)
same,AC50,[2],30.9 µM (active)
same,outcome,[3],inactive
same,AC50,[4],20 µM (active)
CC(Cl)COP(=O)(OCC(C)Cl)OCC(C)Cl (stereo unspecified),outcome,[1],inactive
same,outcome,[2],inactive
same,outcome,[3],inactive
same,outcome,[4],inactive
CC/C=C\CCOC(=O)c1ccccc1O,AC50,[1],33.2 µM (active)
same,AC50,[2],31.3 µM (active)
same,outcome,[3],inactive
same,AC50,[4],20 µM (active)
C[N+](C)(C)CCCNS(=O)(=O)C(F)(F)C(F)(F)C(F)(F)C(F)(F)C(F)(F)C(F)(F)C(F)(F)C(F)(F)F,AC50,[1],48.9 µM (active)
same,outcome,[1],inactive
same,outcome,[5],inactive
same,outcome,[6],inactive
same,outcome,[7],inactive
same,AC50,[8],47.1 µM (active) and 49.6 µM (active)
same,AC50,[9],46.1 µM (active)
same,outcome,[9],inactive
same,outcome,[10],inactive
same,outcome,[11],inactive
same,AC50,[12],50.5 µM (active) and 56.9 µM (active)
same,AC50,[2],21.9 µM (active)
same,outcome,[2],inactive
same,AC50,[13],8.01 µM (active)
same,outcome,[13],inactive
same,outcome,[14],inactive
same,outcome,[15],inactive
same,outcome,[16],inactive
same,outcome,[3],inactive
same,outcome,[17],inactive
same,outcome,[18],inactive
same,AC50,[19],30 µM (active)
same,outcome,[19],inactive
same,AC50,[4],9.66 µM (active) and 11.2 µM (active)
same,AC50,[20],26.5 µM (active) and 5.95 µM (active)
